The values that follow come from ChEMBL document CHEMBL1961873, “Compounds: GSK PKIS; Assays: Nanosyn kinase panel” (2012).

Assay [1] concerns the target CDK3/Cyclin E (Homo sapiens) (UniProt P24864+Q00526). The settings on record: at 1 µM.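 Note: each figure is a mean percent inhibition of the CDK3/cyclin E complex.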
Assay [2] addresses Cyclin-dependent kinase 4 (Homo sapiens) (UniProt P11802). The settings on record: at 0.1 µM.
Assay [3] has the same target. The settings on record: at 1 µM.
The target in assay [4] is Cyclin-dependent kinase 5 (Homo sapiens) (UniProt Q00535). The settings on record: at 0.1 µM.
The target is the same in assay [5]. The settings on record: at 1 µM.
Assay [6] addresses Cyclin-dependent kinase 6 (Homo sapiens) (UniProt Q00534). The settings on record: at 0.1 µM.
The target is the same in assay [7]. The settings on record: at 1 µM.
Assay [8] concerns the target Dual specificity protein kinase CLK2 (Homo sapiens) (UniProt P49760). The settings on record: at 0.1 µM.
Assay [9] has the same target. The settings on record: at 1 µM.
Assay [10] concerns the target Dual specificity protein kinase CLK3 (Homo sapiens) (UniProt P49761). The settings on record: at 0.1 µM.
Assay [11] shares this target. The settings on record: at 1 µM.
Assay [12] has as its target Dual specificity tyrosine-phosphorylation-regulated kinase 1A (Homo sapiens) (UniProt Q13627). The settings on record: at 0.1 µM.
Assay [13] has the same target. The settings on record: at 1 µM.
For assay [14], the target named is Dual specificity tyrosine-phosphorylation-regulated kinase 1B (Homo sapiens) (UniProt Q9Y463). The settings on record: at 0.1 µM.
For assay [15] the target is unchanged. The settings on record: at 1 µM.
Assay [16] concerns the target T1, Dual specificity tyrosine-phosphorylation-regulated kinase 2 (Homo sapiens) (UniProt Q92630).
T1 sequence (whole entry): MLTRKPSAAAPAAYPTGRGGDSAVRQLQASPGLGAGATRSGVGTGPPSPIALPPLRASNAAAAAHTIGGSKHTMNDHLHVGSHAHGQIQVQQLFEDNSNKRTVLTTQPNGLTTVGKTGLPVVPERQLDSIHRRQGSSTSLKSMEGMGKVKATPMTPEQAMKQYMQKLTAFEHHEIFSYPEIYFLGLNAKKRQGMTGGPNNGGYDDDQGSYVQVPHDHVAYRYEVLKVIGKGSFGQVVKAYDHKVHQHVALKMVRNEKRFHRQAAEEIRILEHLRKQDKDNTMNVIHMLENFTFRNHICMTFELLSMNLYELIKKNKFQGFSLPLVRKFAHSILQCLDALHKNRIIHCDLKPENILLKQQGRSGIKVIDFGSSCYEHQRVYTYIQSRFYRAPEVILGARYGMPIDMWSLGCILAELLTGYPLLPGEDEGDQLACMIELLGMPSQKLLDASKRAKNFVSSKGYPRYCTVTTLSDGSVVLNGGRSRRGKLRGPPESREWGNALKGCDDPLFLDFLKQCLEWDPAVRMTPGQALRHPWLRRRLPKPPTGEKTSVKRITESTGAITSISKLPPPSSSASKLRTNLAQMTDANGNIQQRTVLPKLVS
The settings on record: at 0.1 µM.

Assay [17] addresses T1, Dual specificity tyrosine-phosphorylation-regulated kinase 2 (Homo sapiens). The settings on record: at 1 µM.
Assay [18] concerns the target Glycogen synthase kinase-3 alpha (Homo sapiens) (UniProt P49840). The settings on record: at 0.1 µM.
The target is the same in assay [19]. The settings on record: at 1 µM.
For assay [20], the target named is Glycogen synthase kinase-3 beta (Homo sapiens) (UniProt P49841). The settings on record: at 0.1 µM.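 Note: values are mean percent inhibition of GSK3B activity, from the GSK Published Kinase Inhibitor Set (PKIS) screening dataset.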

The structures appear in SMILES notation.

Chain of Cyclin-dependent kinase 6 (Homo sapiens) (Q00534 whole entry): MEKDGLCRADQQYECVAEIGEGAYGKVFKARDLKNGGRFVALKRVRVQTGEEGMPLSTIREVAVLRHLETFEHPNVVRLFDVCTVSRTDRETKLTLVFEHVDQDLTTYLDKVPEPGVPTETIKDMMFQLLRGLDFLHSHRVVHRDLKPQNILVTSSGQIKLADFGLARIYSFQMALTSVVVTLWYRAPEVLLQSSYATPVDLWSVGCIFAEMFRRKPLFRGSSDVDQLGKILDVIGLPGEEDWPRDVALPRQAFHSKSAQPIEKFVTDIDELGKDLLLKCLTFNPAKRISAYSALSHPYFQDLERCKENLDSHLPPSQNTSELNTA
Chain of Dual specificity protein kinase CLK3 (Homo sapiens) (P49761 whole entry, looked up): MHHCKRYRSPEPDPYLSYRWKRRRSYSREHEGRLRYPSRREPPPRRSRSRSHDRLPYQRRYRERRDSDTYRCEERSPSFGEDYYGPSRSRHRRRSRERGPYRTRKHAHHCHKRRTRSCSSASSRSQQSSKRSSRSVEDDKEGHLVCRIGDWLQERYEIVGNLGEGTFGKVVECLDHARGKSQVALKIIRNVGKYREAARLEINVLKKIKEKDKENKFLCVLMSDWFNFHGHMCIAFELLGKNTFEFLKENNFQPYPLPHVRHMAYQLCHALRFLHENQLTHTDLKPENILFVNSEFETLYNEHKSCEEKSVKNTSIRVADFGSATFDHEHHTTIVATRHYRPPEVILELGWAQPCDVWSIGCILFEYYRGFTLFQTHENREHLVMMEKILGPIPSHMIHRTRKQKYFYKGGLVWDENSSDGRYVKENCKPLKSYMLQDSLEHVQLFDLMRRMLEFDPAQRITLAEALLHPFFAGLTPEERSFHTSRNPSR
Chain of Cyclin-dependent kinase 4 (Homo sapiens) (P11802 whole entry): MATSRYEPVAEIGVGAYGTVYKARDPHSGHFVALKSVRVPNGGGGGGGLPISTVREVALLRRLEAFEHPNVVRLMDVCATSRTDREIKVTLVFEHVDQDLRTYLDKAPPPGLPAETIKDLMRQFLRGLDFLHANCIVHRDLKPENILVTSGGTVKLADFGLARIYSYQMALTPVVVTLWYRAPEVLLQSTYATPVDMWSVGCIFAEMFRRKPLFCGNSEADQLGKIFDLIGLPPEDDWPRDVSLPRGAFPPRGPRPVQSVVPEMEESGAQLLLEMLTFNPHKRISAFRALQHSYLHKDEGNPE
Chain of Glycogen synthase kinase-3 beta (Homo sapiens) (P49841 whole entry, looked up): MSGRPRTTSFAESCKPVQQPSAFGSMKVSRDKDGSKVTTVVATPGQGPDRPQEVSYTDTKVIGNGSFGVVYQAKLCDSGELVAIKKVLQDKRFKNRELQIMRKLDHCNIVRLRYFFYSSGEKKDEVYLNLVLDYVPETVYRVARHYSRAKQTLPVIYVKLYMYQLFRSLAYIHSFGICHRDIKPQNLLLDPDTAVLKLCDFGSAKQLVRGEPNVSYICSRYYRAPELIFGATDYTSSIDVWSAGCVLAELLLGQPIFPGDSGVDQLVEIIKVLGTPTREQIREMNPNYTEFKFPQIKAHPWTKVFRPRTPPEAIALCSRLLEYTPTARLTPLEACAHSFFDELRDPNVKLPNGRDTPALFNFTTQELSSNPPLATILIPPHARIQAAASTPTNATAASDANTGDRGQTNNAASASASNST
Chain of Dual specificity protein kinase CLK2 (Homo sapiens) (P49760 whole entry, looked up): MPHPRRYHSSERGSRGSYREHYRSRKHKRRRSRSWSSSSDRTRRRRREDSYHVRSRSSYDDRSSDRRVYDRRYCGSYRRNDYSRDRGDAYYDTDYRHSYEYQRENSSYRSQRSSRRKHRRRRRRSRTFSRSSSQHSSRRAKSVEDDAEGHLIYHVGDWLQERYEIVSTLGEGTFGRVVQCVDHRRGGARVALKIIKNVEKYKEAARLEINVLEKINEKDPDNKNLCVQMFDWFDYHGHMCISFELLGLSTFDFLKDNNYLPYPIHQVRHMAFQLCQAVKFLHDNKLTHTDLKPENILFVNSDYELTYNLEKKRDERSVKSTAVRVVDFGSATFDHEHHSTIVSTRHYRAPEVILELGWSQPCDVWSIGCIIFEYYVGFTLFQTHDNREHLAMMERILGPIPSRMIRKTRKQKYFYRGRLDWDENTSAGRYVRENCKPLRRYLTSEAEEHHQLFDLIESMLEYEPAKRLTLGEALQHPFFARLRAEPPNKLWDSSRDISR
Chain of Cyclin-dependent kinase 5 (Homo sapiens) (Q00535 whole entry, looked up): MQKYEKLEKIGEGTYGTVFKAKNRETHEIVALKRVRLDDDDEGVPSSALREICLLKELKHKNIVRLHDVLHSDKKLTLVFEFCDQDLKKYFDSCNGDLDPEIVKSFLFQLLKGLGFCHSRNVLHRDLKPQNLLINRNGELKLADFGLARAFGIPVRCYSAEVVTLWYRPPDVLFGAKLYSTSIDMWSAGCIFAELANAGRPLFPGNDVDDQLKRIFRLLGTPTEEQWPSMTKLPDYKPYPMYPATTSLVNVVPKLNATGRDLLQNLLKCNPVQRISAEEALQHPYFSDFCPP
Chain of CDK3/Cyclin E (Homo sapiens) (P24864 whole entry, looked up): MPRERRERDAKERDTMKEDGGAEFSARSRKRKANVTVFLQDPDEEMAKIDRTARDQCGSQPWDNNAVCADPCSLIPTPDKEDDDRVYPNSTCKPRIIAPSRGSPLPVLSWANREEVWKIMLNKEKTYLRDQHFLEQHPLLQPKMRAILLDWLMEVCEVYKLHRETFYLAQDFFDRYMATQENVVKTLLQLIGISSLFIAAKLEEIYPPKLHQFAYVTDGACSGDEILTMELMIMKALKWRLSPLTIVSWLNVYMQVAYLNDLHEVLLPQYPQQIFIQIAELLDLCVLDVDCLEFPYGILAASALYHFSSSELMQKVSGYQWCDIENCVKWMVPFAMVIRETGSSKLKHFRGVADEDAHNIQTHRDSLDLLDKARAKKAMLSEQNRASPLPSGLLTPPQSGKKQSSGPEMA
Chain of CDK3/Cyclin E (Homo sapiens) (Q00526 whole entry, looked up): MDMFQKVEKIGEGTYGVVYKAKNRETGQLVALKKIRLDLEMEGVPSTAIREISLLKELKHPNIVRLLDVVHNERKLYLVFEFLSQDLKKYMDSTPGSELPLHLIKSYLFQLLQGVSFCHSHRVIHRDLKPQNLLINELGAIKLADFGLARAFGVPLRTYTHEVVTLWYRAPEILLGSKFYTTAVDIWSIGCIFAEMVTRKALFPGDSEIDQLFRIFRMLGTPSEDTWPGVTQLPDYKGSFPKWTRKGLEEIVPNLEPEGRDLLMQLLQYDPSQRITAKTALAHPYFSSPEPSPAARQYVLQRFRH
Chain of Dual specificity tyrosine-phosphorylation-regulated kinase 1B (Homo sapiens) (Q9Y463 whole entry, looked up): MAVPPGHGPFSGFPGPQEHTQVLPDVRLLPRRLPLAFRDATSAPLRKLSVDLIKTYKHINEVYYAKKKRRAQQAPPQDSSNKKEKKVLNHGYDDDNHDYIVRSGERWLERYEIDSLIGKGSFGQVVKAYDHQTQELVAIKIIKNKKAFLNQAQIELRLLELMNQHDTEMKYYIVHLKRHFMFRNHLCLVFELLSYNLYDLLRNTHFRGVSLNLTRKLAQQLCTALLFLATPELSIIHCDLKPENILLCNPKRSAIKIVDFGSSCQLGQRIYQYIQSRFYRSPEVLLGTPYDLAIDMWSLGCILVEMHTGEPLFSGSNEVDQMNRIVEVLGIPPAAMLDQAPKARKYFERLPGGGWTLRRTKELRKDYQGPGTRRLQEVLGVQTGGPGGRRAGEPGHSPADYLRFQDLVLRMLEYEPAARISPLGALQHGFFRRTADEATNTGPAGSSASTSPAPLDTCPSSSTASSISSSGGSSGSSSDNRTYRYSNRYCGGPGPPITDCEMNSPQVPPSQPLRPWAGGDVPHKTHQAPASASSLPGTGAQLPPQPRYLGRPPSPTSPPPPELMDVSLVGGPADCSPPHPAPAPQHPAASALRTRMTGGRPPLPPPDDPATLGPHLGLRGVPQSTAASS
Chain of Glycogen synthase kinase-3 alpha (Homo sapiens) (P49840 2-483 limits assumed): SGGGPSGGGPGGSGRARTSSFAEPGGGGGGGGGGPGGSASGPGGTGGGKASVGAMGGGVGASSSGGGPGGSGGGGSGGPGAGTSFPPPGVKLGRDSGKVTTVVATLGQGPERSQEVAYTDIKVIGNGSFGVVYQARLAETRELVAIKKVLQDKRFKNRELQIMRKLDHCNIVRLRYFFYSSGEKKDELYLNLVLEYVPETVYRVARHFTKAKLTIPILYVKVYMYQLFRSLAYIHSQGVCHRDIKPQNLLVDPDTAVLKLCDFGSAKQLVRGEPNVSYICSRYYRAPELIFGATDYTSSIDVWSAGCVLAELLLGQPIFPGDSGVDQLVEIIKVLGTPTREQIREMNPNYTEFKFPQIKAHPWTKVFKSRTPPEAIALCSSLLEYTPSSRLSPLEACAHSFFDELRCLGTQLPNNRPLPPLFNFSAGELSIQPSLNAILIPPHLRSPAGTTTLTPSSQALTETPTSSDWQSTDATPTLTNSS

`Fc1ccc(-c2c(-c3ccncc3)nc3n2CCS3)cc1`: the inhibition was -3.24% in assay [1]; -2.5% in assay [2]; -1.15% in assay [3]; -3.5% in assay [4]; -3.63% in assay [5]; -6.1% in assay [6]. The inhibition is -2.27% in assay [7]; 0.14% in [8]; 0.05% in assay [9]; -2.3% in [10]; -1.56% in assay [11]; -1.74% in [12]. For the same compound, the inhibition in [13] is 0.34%; in assay [14], -4.54%; in [15], -2.54%; in assay [16], 1.26%; in assay [17], 1.86%; in assay [18], -2.59%. Further, the figures for the inhibition in assay [19] and in [20] were 1.28% and -2.25%, respectively.
For the compound `N#Cc1ccc(Oc2nccc(-c3c(-c4ccc(F)cc4)ncn3C3CCNCC3)n2)cc1`, the inhibition was -2.53% in [1]; 0.98% in assay [2]; 3.8% in assay [3]; 0.41% in [4]; 1.15% in assay [5]; 1.26% in assay [6]. Besides, the inhibition in [7] is -1.15%; in [8] it was 1%; in assay [9], -0.9%; in assay [10], 0.28%; in assay [11], -0.16%; in assay [12], 2.5%. The inhibition is 3.49% in [13]; -2.39% in assay [14]; -1.58% in assay [15]; 2.92% in [16]; 2.24% in [17]; 1.66% in assay [18]. Also, the inhibition in assay [19] came out at 2.69%; in assay [20], 0.3%.
As for `CCc1ccc(Oc2nccc(-c3c(-c4ccc(F)cc4)ncn3C3CCNCC3)n2)cc1`, the inhibition in assay [1] was -3.4%; in assay [2], 1.49%; in [3], 2.34%; in assay [4], 0.94%; in assay [5], 2.25%; in [6] it was -3.34%. In addition, the inhibition in [7] is -4.3%; in assay [8] it was 1.29%; in [9], 3.58%; in assay [10], 0.96%; in assay [11], 0.51%; in assay [12], 0.92%. The inhibition is 1.59% in assay [13]; -0.38% in assay [14]; 1.04% in assay [15]; 4.87% in [16]; 4.71% in assay [17]; 3.69% in assay [18]. Also, the results for the inhibition in [19] and in assay [20] were 7.13% and 2.44%, respectively.
In the case of `NC(=O)c1cc(-c2ccc(F)cc2)cc(-c2ccncc2)c1N`, the inhibition in assay [1] was -2.25%; in [2], 4.11%; in [3] it was 2.25%; in assay [4], -0.26%; in [5], -1.83%; in [6] it was 0.37%. Besides, the inhibition was -0.58% in assay [7]; 0.69% in assay [8]; 1.24% in [9]; 1.01% in assay [10]; 0.95% in assay [11]; 1.07% in assay [12]. For the same compound, the inhibition in [13] is 3.02%; in assay [14], -0.78%; in [15], -1.19%; in assay [16] it was 3.58%; in [17] it was 5.04%; in assay [18] it was 1.24%. Moreover, the inhibition in [19] is 1.03%; in [20], 0.05%.
As to `Cc1ccc(C(=O)NC2CCC2)cc1-c1ccc(C(=O)NCC2CC2)cc1`, the inhibition in assay [1] is -2.09%; in assay [2], 2.48%; in assay [3] it was 3.14%; in assay [4], 0.96%; in assay [5], 1.18%; in assay [6], -2.65%. In addition, the inhibition in [7] was 1.04%; in assay [8] it was 0.82%; in [9], 1.37%; in assay [10], 1.37%; in assay [11] it was 1.28%; in [12], 2.74%. Moreover, the inhibition in [13] is 5.39%; in assay [14] it was 1.78%; in assay [15] it was 2.49%; in assay [16], 2.22%; in assay [17] it was 3.3%; in assay [18], 1.01%. The inhibition came to 4.22% in [19] and 0.28% in assay [20].
For the compound `O=C(NCC1CC1)c1ccc(-c2cccc(C(=O)NC3CC3)c2)cc1`, the inhibition in assay [1] was 2.64%; in assay [2], 2.46%; in assay [3], 2.18%; in [4], 0.16%; in [5] it was 0.99%; in assay [6], 5.87%. In addition, the inhibition was -0.5% in assay [7]; -0.19% in assay [8]; 1.77% in assay [9]; 0.44% in assay [10]; 2.44% in assay [11]; 0.99% in assay [12]. In addition, the inhibition in [13] turned out to be 2.88%; in [14], 0.66%; in assay [15] it was 1.93%; in [16], 2.27%; in assay [17], 3.38%; in assay [18] it was 1.5%. Also, the inhibition was found to be 3.17% in assay [19] and 1.32% in [20].
As to `O=C(Nc1n[nH]c2nc(-c3ccc(O)cc3)c(Br)cc12)C1CC1`, the inhibition in [1] stood at 78.2%; in assay [2], 42%; in [3], 73.9%; in assay [4], 14.7%; in assay [5] it was 55.3%; in assay [6], 38.9%. For the same compound, the inhibition was 74.7% in [7]; 1.45% in assay [8]; 5.65% in [9]; 2.91% in assay [10]; 8.39% in assay [11]; 17.6% in assay [12]. The inhibition in assay [13] worked out at 55.5%; in assay [14] it was 33.2%; in [15], 71.7%; in [16], 12.4%; in assay [17], 53.3%; in assay [18], 82.8%. The inhibition in assay [19] is 85.7%.

A word on the inhibition: it is the drop in the measured response relative to a control, in per cent.
